According to PubChem BioAssay (Tox21):
“And” between values parts separate entries of the source, which are not always exact repeats. Identical values can stand only once. Results filed as inconclusive are left out. Values without a mark were called inactive. The source made the active and inactive calls. Calls come from the whole dose curve.

assay: Nuclear factor erythroid 2-related factor 2/antioxidant responsive element (Nrf2/ARE) small molecule agonists: luciferase reporter gene qHTS assay in human keratinocytes (AID 1919969); conditions: KeratinoSens HaCaT ARE-luciferase, luminescence, 24 h; series mostly up to 92.4 µM; activity, positive = activation: at the top concentration; note: nearly all actives have a fitted effect of over 35% in size
From the text: National Center for Advancing Translational Sciences [NCATS]
Division of Preclinical Innovation [DPI]
U.S. Environmental Protection Agency [EPA]
National Institutes of Environmental Health Sciences [NIEHS]
National Toxicology Program [NTP]
U.S. Food and Drug Administration [FDA]
Oxidative stress has been implicated in the pathogenesis of a variety of diseases ranging from cancer to neurodegeneration. The antioxidant response element (ARE) signaling pathway plays an important role in the amelioration of oxidative stress. The KeratinoSens (Givaudan, Switzerland) is an in vitro test method which quantifies luciferase induction as a measure of activation of Keap1-Nrf2-antioxidationt/electrophile response element (ARE) dependant pathway in HaCaT human keratinocytes stably transfected with a selectable plasmid. The KeratinoSens assay is a cell-based assay with a reporter cell line to detect potential skin sensitizers by their ability to induce the Nrf2/ARE-response. The activation of the report gene under culture conditions can be detected by ONE-Glo Luciferase Assay System (Promega, Madison, WI). This cell line has been used to screen the Tox21 10K compound library to identify agonists that induce oxidative stress. The cytotoxicity of the Tox21 compound library against the KS-ARE cell line was tested in parallel by measuring the cell viability using CellTiter- Fluor assay system (Promega, Madison, WI) in the same wells.
HaCaT derived cell line KeratinoSens were dispensed at 1,500 cells/5uL/well in 1536-well white wall/solid bottom plates using a Multidrop Combi (ThermoFisher Scientific, Waltham, MA) dispenser. After the assay plates were incubated at 37 C/5% CO2 for 5 h, 23 nL of compounds dissolved in DMSO, positive controls or DMSO only was transferred to the assay plate by a pintool workstation (Kalypsys, San Diego, CA). The plates were incubated at 37 C/5% CO2 for 23 h, followed by addition of 1uL/well of CellTiter-Fluor reagent into the assay plates using a Flying Reagent Dispenser (Aurora Discovery, San Diego, CA) for cell viability readout that measures cytotoxicity. After 1 h incubation at 37 C/5% CO2 the fluorescence intensity was measured using a ViewLux (PerkinElmer, Shelton, CT) plate reader. Then 4uL/well of One-Glo were added using a Flying Reagent Dispenser. After the plates were incubated at room temperature for 30 min, the luminescence intensity in the assay plates was measured using ViewLux plate reader.
% is set by controls: 0 for no effect and ±100 for the full control effect; potency is the fitted concentration of half-maximal effect.

| Compound | activity, positive = activation | Potency |
| --- | --- | --- |
| COCC(=O)O[C@]1(CCN(C)CCCc2nc3ccccc3[nH]2)CCc2cc(F)ccc2[C@@H]1C(C)C | -45.3% [at 42.5 µM] |  |
| CCCCCCCC/C=C\CCCCCCCC(=O)N(CCO)CCO | -38% |  |
| O=C1CC[C@@H](C(=O)O)N1 | -7.2% [at 42.5 µM] |  |
| CCCCCCCCCCCCCCCCCBr | -1.2% [at 19 µM] |  |
| Nc1ccc(N)c2c1C(=O)c1ccccc1C2=O | 0.0042% |  |
| N#Cc1ccccc1O | 1.41% |  |
| Clc1cccc(C(c2ccc3nc[nH]c3c2)n2ccnc2)c1 (stereo not given) | -9.17% [at 42.5 µM] |  |
| CCS(=O)(=O)c1ccc(OC)c(C(=O)OC)c1 | -4.15% [at 42.5 µM] |  |
| Cc1nnc(SCC2=C(C(=O)O)N3C(=O)[C@@H](NC(=O)Cn4cnnn4)[C@H]3SC2)s1 | 13.6% [at 42.5 µM] |  |
| Cc1ccc(S(=O)(=O)NC(=O)NC2CCCCC2)cc1 | -1.87% [at 42.5 µM] |  |
| CC(=O)N(CC(O)CO)c1c(I)c(C(=O)NCCO)c(I)c(C(=O)NCC(O)CO)c1I (stereo not given) | 8.53% [at 42.5 µM] |  |
| CC(N)=O | 1.9% [at 240 µM] |  |
| NC(=O)c1ccccc1 | -6.39% |  |
| CCCCC/C=C\C=C\C(=O)OCC |  | 25.4 µM (active) |
| CCCCCCCC/C=C\CCCCCCCC(=O)OC(CO)CO |  | 34.4 µM (active) |
| C=CC(=O)OCCCCCCOC(=O)C=C |  | 27.6 µM (active) and 24.3 µM (active) |
| CN1CCN(CCC(=O)N2c3ccccc3Sc3ccc(C(F)(F)F)cc32)CC1 | -23.2% [at 42.5 µM] |  |
| CC(CO)(CO)[N+](=O)[O-] | -4.12% |  |
| COc1ccc2c(c1)c(CC(=O)OC/C=C(\C)CC/C=C(\C)CCC=C(C)C)c(C)n2C(=O)c1ccc(Cl)cc1 | -1.51% [at 42.5 µM] |  |
| Clc1sc(Cl)c(Cl)c1Cl | 9.41% |  |

| Compound | activity, positive = activation | Potency |
| --- | --- | --- |
| CCN(Cc1cccc(S(=O)(=O)O)c1)c1ccc(C(=C2C=CC(=[N+](CC)Cc3cccc(S(=O)(=O)O)c3)C=C2)c2ccccc2S(=O)(=O)[O-])cc1 | -38.2% [at 42.5 µM] |  |
| CCCCC(CC)COP(=O)(O)O (stereo not given) | -12.7% |  |
| COC(=O)CC(C)=O | -3.88% |  |
| C[C@H]1[C@H]2CC[C@H]3[C@@H]4CC=C5C[C@@H](N(C)C)CC[C@]5(C)[C@H]4CC[C@]23CN1C | 1.53% [at 42.5 µM] |  |
| Oc1ccc(Cl)cc1C1CCCC1 | 2.29% |  |
| C=CCOc1ccccc1OCC(O)CNC(C)C (stereo not given) | 8.85% [at 42.5 µM] |  |
| CC(=O)Nc1ccc(S(=O)(=O)Cl)cc1 | -6.82% |  |
| CC1C2CC(CC2C2CCCC(O)C2)C1(C)C (stereo not given) | -43.4% |  |
| C=C(C)C(=O)OCCOCCOC(=O)C(=C)C | -1.78% |  |
| CC(C)n1nc(-c2cc3cc(O)ccc3[nH]2)c2c(N)ncnc21 | -14.7% [at 42.5 µM] |  |
| CCOC(=O)CC(=O)c1ccccc1 | 4.44% |  |
| c1csc(SSc2cccs2)c1 |  | 6.11 µM (active) |
| CCCCOCCOCCOCCOCCO | -6.15% |  |
| CCn1nc(C(=O)O)c(=O)c2cc3c(cc21)OCO3 | -6.09% [at 42.5 µM] |  |
| CCN(CC)c1cccc(O)c1 |  | 11.1 µM (active) |
| C[C@@H](O)C(=O)O | 0.685% |  |
| CCOCN(C(=O)CS(=O)(=O)O)c1c(C)cccc1CC | 8.69% |  |
| COc1ccnc(CS(=O)c2nc3ccc(OC(F)F)cc3[nH]2)c1OC (stereo not given) | 13% [at 42.5 µM] |  |
| CC1=C(C(=O)O)N2C(=O)[C@@H](NC(=O)[C@H](N)c3ccccc3)[C@H]2SC1 | 3.37% [at 42.5 µM] |  |
| CCc1cccc2c(CCO)c[nH]c12 | 6.97% [at 42.5 µM] |  |
